In the library only some 27% were active in any assay of this set; here they are far more common.
CYP2C19 inhib: blocks human cytochrome P450 2C19. P33261. CYP2C19 Supersomes, luciferin-H EGE luminescence, 30 min. inhibition, % at 5 µM. hit rate 21% among 96,000;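 active = CYP2C19 inhibition above a set limit at 5 µM in the primary screen, cut at about 50% in these data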;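 note: plate controls were negative control wells for no effect and 2.5 mM tranylcypromine positive control for full effect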
Cav3 T inh: inhibitors of human Cav3.2 T-type calcium channel; O95180; hit rate 4% among 100,000; B-score at 10 µM; Cav3.2-expressing cells, Fluo-4 calcium fluorescence FDSS; stronger effect = lower value; AID 449739;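 active = single-dose well whose peak fluorescence ratio is a statistical outlier from its plate by either plate-standardised score or position-corrected B-score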
Target sequence (O95180 whole entry, looked up): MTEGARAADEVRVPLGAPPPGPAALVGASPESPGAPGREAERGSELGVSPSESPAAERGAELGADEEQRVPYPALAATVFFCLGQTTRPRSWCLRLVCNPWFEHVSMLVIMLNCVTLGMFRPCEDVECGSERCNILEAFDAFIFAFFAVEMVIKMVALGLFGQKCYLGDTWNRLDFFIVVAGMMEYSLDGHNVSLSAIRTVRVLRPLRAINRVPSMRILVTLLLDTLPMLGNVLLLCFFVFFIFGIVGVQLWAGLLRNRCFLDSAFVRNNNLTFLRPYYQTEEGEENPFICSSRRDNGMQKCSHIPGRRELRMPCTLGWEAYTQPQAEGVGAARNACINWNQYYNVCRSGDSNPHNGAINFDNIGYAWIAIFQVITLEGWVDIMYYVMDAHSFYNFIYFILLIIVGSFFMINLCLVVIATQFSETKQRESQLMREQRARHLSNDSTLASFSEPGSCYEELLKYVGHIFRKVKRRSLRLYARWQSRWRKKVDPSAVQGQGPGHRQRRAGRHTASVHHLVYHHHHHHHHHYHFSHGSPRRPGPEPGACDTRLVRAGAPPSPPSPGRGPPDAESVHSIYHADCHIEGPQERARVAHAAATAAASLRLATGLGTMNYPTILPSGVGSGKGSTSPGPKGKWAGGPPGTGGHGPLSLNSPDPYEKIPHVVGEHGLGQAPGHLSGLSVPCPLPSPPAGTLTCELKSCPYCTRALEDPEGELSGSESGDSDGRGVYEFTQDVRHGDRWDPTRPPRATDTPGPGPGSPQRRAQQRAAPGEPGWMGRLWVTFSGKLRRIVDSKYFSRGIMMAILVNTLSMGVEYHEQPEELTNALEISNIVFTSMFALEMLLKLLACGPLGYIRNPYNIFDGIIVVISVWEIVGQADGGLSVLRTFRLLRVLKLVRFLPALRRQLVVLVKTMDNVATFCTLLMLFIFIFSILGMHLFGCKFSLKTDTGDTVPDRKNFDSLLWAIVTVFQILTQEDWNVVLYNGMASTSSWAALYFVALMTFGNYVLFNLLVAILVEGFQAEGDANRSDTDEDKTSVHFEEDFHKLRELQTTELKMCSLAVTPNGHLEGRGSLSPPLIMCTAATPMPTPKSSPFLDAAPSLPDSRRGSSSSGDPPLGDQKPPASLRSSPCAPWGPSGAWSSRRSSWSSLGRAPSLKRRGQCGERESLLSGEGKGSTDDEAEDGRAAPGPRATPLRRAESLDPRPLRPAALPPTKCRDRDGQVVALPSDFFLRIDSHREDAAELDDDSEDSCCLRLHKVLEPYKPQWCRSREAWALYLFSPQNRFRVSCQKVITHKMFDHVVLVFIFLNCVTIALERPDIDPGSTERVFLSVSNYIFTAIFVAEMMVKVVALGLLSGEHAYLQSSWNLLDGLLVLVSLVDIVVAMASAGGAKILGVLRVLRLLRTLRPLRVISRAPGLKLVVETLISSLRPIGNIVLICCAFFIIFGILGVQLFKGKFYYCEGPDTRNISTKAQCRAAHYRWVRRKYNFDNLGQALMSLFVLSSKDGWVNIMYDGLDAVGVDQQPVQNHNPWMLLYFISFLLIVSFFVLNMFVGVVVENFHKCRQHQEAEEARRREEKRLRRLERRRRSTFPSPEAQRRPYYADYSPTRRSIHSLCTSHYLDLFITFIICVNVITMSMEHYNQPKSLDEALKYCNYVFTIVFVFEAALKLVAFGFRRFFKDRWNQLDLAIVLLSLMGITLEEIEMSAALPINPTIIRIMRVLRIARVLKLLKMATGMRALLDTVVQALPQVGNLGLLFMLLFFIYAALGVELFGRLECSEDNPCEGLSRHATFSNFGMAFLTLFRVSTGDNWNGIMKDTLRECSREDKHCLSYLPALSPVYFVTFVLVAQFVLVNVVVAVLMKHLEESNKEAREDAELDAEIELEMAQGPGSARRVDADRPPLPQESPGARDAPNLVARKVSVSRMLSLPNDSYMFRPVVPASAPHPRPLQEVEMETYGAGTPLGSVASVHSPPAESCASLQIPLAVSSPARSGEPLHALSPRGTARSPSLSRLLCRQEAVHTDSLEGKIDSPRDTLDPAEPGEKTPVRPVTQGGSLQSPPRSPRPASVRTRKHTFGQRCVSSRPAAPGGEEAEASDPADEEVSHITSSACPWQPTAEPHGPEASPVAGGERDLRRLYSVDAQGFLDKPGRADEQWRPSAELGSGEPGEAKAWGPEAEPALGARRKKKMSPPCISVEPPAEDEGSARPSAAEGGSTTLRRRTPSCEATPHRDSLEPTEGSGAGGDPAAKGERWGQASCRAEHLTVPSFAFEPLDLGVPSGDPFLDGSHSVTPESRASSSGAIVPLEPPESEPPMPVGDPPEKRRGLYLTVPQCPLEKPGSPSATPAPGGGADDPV
CYP2C9 inh: human CYP2C9 inhibition; CYP2C9 Supersomes, luciferin-H conversion, luminescence; inhibition, % at 5 µM; hit rate 20% among 96,000;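 active = blocking of liver enzyme CYP2C9 beyond about 50% at 5 µM, limit read from the data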
CYP2C19 activ: increases human CYP2C19 enzyme activity; P33261; activation factor at 5 µM; 96,000 tested, under 10 active; recombinant CYP2C19, luciferin-H EGE luminescence; stronger effect = higher value; 0 = fully inhibited enzyme, 1 = untreated enzyme;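 active = activation factor of at least 2 at 5 µM in the primary screen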;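 note: 0 = wells with 2.5 mM tranylcypromine and 1 = vehicle-only wells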
CYP2C9 act: CYP2C9 (human) activation | P11712 | recombinant CYP2C9, luciferin-H conversion, luminescence; stronger effect = higher value; factor 1 = untreated enzyme, 0 = blocked | activation factor at 5 µM | hit rate 1.4% among 96,000;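 active = activation factor of 2 or more for CYP2C9 at a 5 µM dose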;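 note: 0 = sulfaphenazole-blocked wells and 1 = vehicle-only wells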
Active calls of the source: *.

How did COc1cccc(CNCc2ccccn2)c1OC do in these assays?
CYP2C19 inhib: 74*; Cav3 T inh: 1.2; CYP2C9 inh: 20; CYP2C19 activ: 0.3; CYP2C9 act: 0.8

Results for O=C(O)Cn1c(SCCOc2ccccc2F)nc2ccccc21 ?
CYP2C19 inhib: 8; Cav3 T inh: -5.3*; CYP2C9 inh: 70*; CYP2C19 activ: 0.9; CYP2C9 act: 0.3

How did CCC(=O)N1CCc2cc(S(=O)(=O)CCC(=O)Nc3ccc(F)c(F)c3)ccc21 do in these assays?
CYP2C19 inhib: 28; Cav3 T inh: 0.1; CYP2C9 inh: 52*; CYP2C19 activ: 0.7; CYP2C9 act: 0.5

Results for C=CCC1(O)CC(c2ccco2)NC(c2ccco2)C1CCC (stereo unspecified) ?
CYP2C19 inhib: -15; Cav3 T inh: -1.8; CYP2C9 inh: -8; CYP2C19 activ: 1.1; CYP2C9 act: 1.1

How did CCOC(=O)C1=C(CS(=O)(=O)c2ccc(F)c(C)c2)NC(=O)NC1c1ccc(O)c(O)c1 (stereo unspecified) do in these assays?
CYP2C19 inhib: 69*; Cav3 T inh: 0.084; CYP2C9 inh: 8; CYP2C19 activ: 0.3; CYP2C9 act: 0.9

What do the screens show for `C=CCn1c(SCC(=O)NC(=O)NCC(C)C)nnc1C1CCCCC1`?
CYP2C19 inhib: 55*; Cav3 T inh: 0.37; CYP2C9 inh: 4; CYP2C19 activ: 0.4; CYP2C9 act: 1

Results for O=C1CSC(c2ccc3c(c2)OCO3)N1c1ccc(Oc2ccccc2)cc1 (stereo unspecified) ?
CYP2C19 inhib: 31; Cav3 T inh: -3.1; CYP2C9 inh: 60*; CYP2C19 activ: 0.7; CYP2C9 act: 0.4

Results for O=C(Nc1cccnc1)C1OCCc2ccccc21 (stereo unspecified) ?
CYP2C19 inhib: 6; Cav3 T inh: 0.52; CYP2C9 inh: -12; CYP2C19 activ: 0.9; CYP2C9 act: 1.1

Results for Cn1nnnc1SCCOc1ccc(C#N)cc1 ?
CYP2C19 inhib: 62*; Cav3 T inh: -0.21; CYP2C9 inh: -5; CYP2C19 activ: 0.4; CYP2C9 act: 1

What do the screens show for `CNC(=O)c1c(O)c2cccc3c2n(c1=O)CC3`?
Cav3 T inh: -0.58

Results for CCOC(=O)N1CCN(c2c(Nc3cc(C)[nH]n3)c(=O)c2=O)CC1 ?
CYP2C19 inhib: -1; Cav3 T inh: -0.64; CYP2C9 inh: 0; CYP2C19 activ: 1; CYP2C9 act: 1

Results for O=C(O)c1ccc(S(=O)(=O)c2ccc3c(c2)C(=O)N(Cc2ccco2)C3=O)cc1 ?
CYP2C19 inhib: -24; Cav3 T inh: 0.6; CYP2C9 inh: 4; CYP2C19 activ: 1.2; CYP2C9 act: 1

Results for Cc1onc(-c2ccccc2)c1C(=O)Nc1sc2c(c1C#N)CCC(C)C2 (stereo unspecified) ?
CYP2C19 inhib: 21; Cav3 T inh: -1; CYP2C9 inh: 92*; CYP2C19 activ: 0.8; CYP2C9 act: 0.1

How did Cc1cc(C(=O)CSc2nc3ccccc3o2)c(C)n1CC1CCCO1 (stereo unspecified) do in these assays?
CYP2C19 inhib: 27; Cav3 T inh: -0.58; CYP2C9 inh: 1; CYP2C19 activ: 0.7; CYP2C9 act: 1

Results for O=C(Nc1cccc(-c2nc3cc(Cl)ccc3o2)c1)C1CCCO1 (stereo unspecified) ?
CYP2C19 inhib: 48; Cav3 T inh: -1.4; CYP2C9 inh: 71*; CYP2C19 activ: 0.5; CYP2C9 act: 0.3

What do the screens show for `Cc1ccc(CCN2CC(C(=O)NCCCN3CCCCCC3)CC2=O)cc1` (stereo unspecified)?
CYP2C19 inhib: -13; Cav3 T inh: -0.042; CYP2C9 inh: -10; CYP2C19 activ: 1.1; CYP2C9 act: 1.1

Results for Cc1sc(N/N=C/C=C/c2ccccc2)nc1-c1ccccc1 ?
CYP2C19 inhib: 8; Cav3 T inh: -1.3; CYP2C9 inh: -30; CYP2C19 activ: 0.9; CYP2C9 act: 1.3

How did CCOc1ccc(S(=O)(=O)N(CCO)CCO)cc1-c1nc2c(C(C)(C)C)nn(C)c2c(=O)[nH]1 do in these assays?
CYP2C19 inhib: -7; Cav3 T inh: 0.78; CYP2C9 inh: 59*; CYP2C19 activ: 1.1; CYP2C9 act: 0.4

How did COc1ccc(Cn2c(=O)[nH]c3cc(C(=O)N4CCN(Cc5ccccc5)CC4)ccc3c2=O)cc1 do in these assays?
CYP2C19 inhib: 64*; Cav3 T inh: -7.5*; CYP2C9 inh: 75*; CYP2C19 activ: 0.4; CYP2C9 act: 0.2

What do the screens show for `COc1ccc(C(=O)Nc2cccc(-c3nnc(-c4ccco4)o3)c2)cc1`?
CYP2C19 inhib: 42; Cav3 T inh: -0.24; CYP2C9 inh: 60*; CYP2C19 activ: 0.6; CYP2C9 act: 0.4

Results for COc1cccc(C(CC(=O)Nc2cccc3ccccc23)NC(=O)c2ccccc2)c1 (stereo unspecified) ?
CYP2C19 inhib: 50; Cav3 T inh: -1.3; CYP2C9 inh: 81*; CYP2C19 activ: 0.5; CYP2C9 act: 0.2

How did Cc1snc(SCC(=O)N/N=C(\N)COc2ccc(F)cc2)c1C#N do in these assays?
CYP2C19 inhib: -22; Cav3 T inh: 0.023; CYP2C9 inh: -7; CYP2C19 activ: 1.2; CYP2C9 act: 1.1

Results for COc1ccccc1NC(=S)NCc1ccco1 ?
CYP2C19 inhib: 64*; Cav3 T inh: 0.72; CYP2C9 inh: -34; CYP2C19 activ: 0.4; CYP2C9 act: 1.3

Results for CC(C)c1ccc(NC(=O)C(c2ccc3c(c2)OCO3)N2CCN(C(=O)c3ccco3)CC2)cc1 (stereo unspecified) ?
CYP2C19 inhib: -2; Cav3 T inh: -5.2*; CYP2C9 inh: 14; CYP2C19 activ: 1; CYP2C9 act: 0.9

Results for COc1ccc(C2NC(=S)N(c3ccccc3)C(C)=C2C(=O)Nc2ccccc2)cc1 (stereo unspecified) ?
CYP2C19 inhib: 29; Cav3 T inh: -2.7; CYP2C9 inh: 17; CYP2C19 activ: 0.7; CYP2C9 act: 0.8

What do the screens show for `c1coc(CNc2ncnc3sc4c(c23)CCCCC4)c1`?
CYP2C19 inhib: 87*; Cav3 T inh: -0.82; CYP2C9 inh: 93*; CYP2C19 activ: 0.1; CYP2C9 act: 0.1

How did O=C(COC(=O)c1cccnc1)Nc1cccc(Cl)c1 do in these assays?
CYP2C19 inhib: 86*; Cav3 T inh: -0.042; CYP2C9 inh: 69*; CYP2C19 activ: 0.1; CYP2C9 act: 0.3

Results for COc1ccccc1-c1nnc2sc(C3CCCCC3)nn12 ?
CYP2C19 inhib: 39; Cav3 T inh: -3; CYP2C9 inh: 29; CYP2C19 activ: 0.6; CYP2C9 act: 0.7

What do the screens show for `O=C(CCCn1nnc(-c2cccnc2)n1)c1ccc(F)cc1`?
CYP2C19 inhib: 76*; Cav3 T inh: 0.32; CYP2C9 inh: 53*; CYP2C19 activ: 0.2; CYP2C9 act: 0.5

Results for COc1ccc(OC)c(S(=O)(=O)Nc2ccc(F)cc2)c1 ?
CYP2C19 inhib: 52*; Cav3 T inh: 0.13; CYP2C9 inh: 3; CYP2C19 activ: 0.5; CYP2C9 act: 1

Results for c1ccc(COc2ccc(Oc3nc(N4CCCCC4)nc(N4CCOCC4)n3)nn2)cc1 ?
CYP2C19 inhib: 88*; CYP2C9 inh: 59*; CYP2C19 activ: 0.1; CYP2C9 act: 0.4

Results for COc1ccc(N2CCN(C(=S)Nc3cc(C)cc(C)c3)CC2)cc1 ?
CYP2C19 inhib: 11; Cav3 T inh: 0.39; CYP2C9 inh: -3; CYP2C19 activ: 0.9; CYP2C9 act: 1
